In PubChem BioAssay (NCI):
Compounds without any hit were thinned out: in the full panel of roughly 83,000, 20% have a hit.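 48-hour exposure, single concentration, 96-well plates; percent growth endpoint where 0 means no net growth. Active: below 10.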 Activity calls are given as the source filed them.

Assays:
Assay in all cases: NCI-60 one-dose screen, 48 h (100 = growth as untreated, 0 = no growth, -100 = all killed)
Details in all cases: 10 µM unless noted
[1] = tested on: SR leukemia
[2] = tested on: RPMI-8226 leukemia
[3] = tested on: OVCAR-8 ovarian
[4] = tested on: OVCAR-5 ovarian
[5] = tested on: OVCAR-4 ovarian
[6] = tested on: SK-OV-3 ovarian
[7] = tested on: IGROV1 ovarian
[8] = tested on: OVCAR-3 ovarian
[9] = tested on: HS 578T breast
[10] = tested on: NCI/ADR-RES ovarian
[11] = tested on: T-47D breast
[12] = tested on: BT-549 breast
[13] = tested on: MDA-MB-435 melanoma
[14] = tested on: SW-620 colon
[15] = tested on: MCF7 breast
[16] = tested on: HCC-2998 colon
[17] = tested on: KM12 colon
[18] = tested on: HCT-116 colon

Measured: growth

O=C(Nc1cccc(Oc2nnc(Cl)c3ccccc23)c1)Nc1ccc(Cl)c(C(F)(F)F)c1
active: [1] -23.8% | [2] -15.9% | [3] -16.8% | [4] -7.38% | [5] 2% | [6] -44.1% | [7] -16.8% | [8] -41.9% | [9] -17.2% | [10] -28.2% | [11] -24.6% | [12] -37.2% | [13] -78.4% | [14] -62.9% | [15] -35.6% | [16] -86.5% | [17] -60.1%

Fc1c[c-]c(-c2ccccn2)c(F)c1.[CH3-].[Pt+2].c1ccc(P(C[PH+](c2ccccc2)c2ccccc2)c2ccccc2)cc1
active: [1] 1.65% | [2] -13.2% | [3] 7.36% | [4] -34.5% | [5] -19.3% | [6] 9.11% | [7] -22.2% | [8] -74.9% | [9] -5.48% | [12] -28.1% | [13] -51.8% | [14] -63.5% | [15] 6.04% | [18] -66% | [16] -27.5% | [17] -40.6%
inactive: [10] 49.8%

O=c1ssc(Cl)c1-c1ccccc1
inactive: [1] 124% | [2] 111% | [3] 89.4% | [4] 88.7% | [5] 98.4% | [6] 118% | [7] 83.7% | [8] 126% | [9] 104% | [10] 95.9% | [11] 95.7% | [13] 98.4% | [14] 95.2% | [15] 89.3% | [18] 93.5% | [16] 104% | [17] 113%

COc1cc(N=Nc2ccc(N)cc2)c(OC)cc1N=Nc1ccccc1.[Cl][Zn][Cl]
inactive: [1] 93.2% | [2] 90.9% | [3] 98.8% | [4] 96.4% | [5] 92.3% | [6] 96.5% | [7] 47.6% | [8] 99.8% | [9] 107% | [10] 95.8% | [11] 88.2% | [12] 93.5% | [13] 98.7% | [14] 105% | [15] 85.6% | [18] 101% | [16] 98.9% | [17] 105%

C=C1C(=O)O[C@H]2[C@H]1CC/C(COC(=O)C(=O)c1cn(C)c3ccc(OC)cc13)=C\CC[C@@]1(C)O[C@@H]21
active: [1] 2.42% | [2] -37.5% | [3] -9.07% | [4] -18.9% | [6] -11.6% | [7] -67.7% | [8] -72.1% | [9] 3.23% | [10] 7.43% | [11] -55.3% | [12] -79.1% | [13] -79.2% | [14] -63.6% | [15] -34.8% | [16] -65.3% | [17] -65%
inactive: [5] 20.3%

Cc1cc(N2CCCC2)nc(NCc2cc(Nc3ccnc4cc(Cl)ccc34)ccc2F)n1
active: [1] -28.1% | [2] -44.2% | [3] -54.5% | [4] -11.8% | [5] -14.9% | [7] -18.4% | [8] -86.9% | [9] -34.5% | [10] -33.7% | [11] -54.7% | [14] -71.1% | [15] -56.1% | [18] -76.3% | [16] -74.9% | [17] -58.8%
inactive: [6] 26.8% | [12] 55.2%

N=C(N)c1ccc(-c2ccc(-c3cncc4ccccc34)s2)s1
inactive: [6] 64.4%
active: [1] -29.3% | [2] -33.5% | [3] -67.9% | [4] -69.3% | [5] -90.4% | [7] -75.1% | [8] -85.5% | [9] -49.6% | [10] -53% | [11] -58.3% | [13] -91.2% | [14] -68.4% | [15] -68.7% | [18] -84.4% | [16] -78.3% | [17] -78.8%

COc1ccc2occ(C3=C(c4c[nH]c5ccccc45)C(=O)N(O)C3=O)c2c1
inactive: [1] 57.2% | [2] 66.7% | [3] 90.5% | [4] 104% | [5] 112% | [6] 88.7% | [7] 91.3% | [8] 98.9% | [9] 95.7% | [10] 99.1% | [11] 76.1% | [12] 84.2% | [13] 96.3% | [14] 89.2% | [15] 82.5% | [16] 112% | [17] 91.1%

Cc1cc(Cl)ccc1Nc1nc(C(F)(F)F)ccc1C(=O)N/N=C/c1ccc(N(C)C)cc1
inactive: [1] 17.4% | [3] 18.7% | [4] 43.2% | [5] 16% | [6] 42.3% | [7] 21% | [8] 22.5% | [9] 39.4% | [10] 16.1% | [11] 37% | [12] 34.9% | [13] 43.7% | [14] 15.9% | [15] 10.1% | [18] 19.4% | [17] 26.9%
active: [2] -26.1% | [16] -37.3%
